Shown are actives, neighbours in structure and some others; about 6.6% of the full set was active somewhere.
TGFb inhibitor – qHTS for Inhibitors of TGF-b; HepG2 CAGA-GFP TGF-b/SMAD3 reporter, GFP fluorescence, 18 h; TGF-beta stimulated, 500 pg/mL final; Potency, µM (titrated, usually from 46.1 µM), without a hit: at the highest dose activity, negative = inhibition, most hits filed as inhibitors; 410,000 compounds, 1.2% hits; further: on the % scale 0 is the no-effect control and ±100 the full control effect; nearly all actives have a fitted effect of over 65% in size
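Using HEPG2 CAGA-GFP reporter cells at 1000 cells/well, we pinned test compounds, stimulated with recombinant TGF-beta (500 pg/mL final) and measured total well GFP after 18 h.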
KB-3-1 tox – qHTS assay for MDR1-selective chemotherapeutics: Primary screen using the parental adenocarcinoma cell KB-3-1 | KB-3-1 viability, CellTiter-Glo ATP luminescence, 72 h | Potency, µM (series often up to 46.1 µM), hits mostly cytotoxic | 400,000 compounds, 1.4% hits; further: on the % scale 0 is the no-effect control and ±100 the full control effect; nearly all actives have a fitted effect of over 60% in size
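Cytotoxicity in the drug-sensitive parental line KB-3-1 was scored as loss of CellTiter-Glo luminescence following 72 h incubation with compound. Values come from curve fitting of normalized concentration-response data.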
HT1080-NT tox – qHTS for induction of synthetic lethality in tumor cells producing 2HG: qHTS for the HT-1080-NT fibrosarcoma cell line. HT-1080-NT fibrosarcoma viability, CellTiter-Glo ATP luminescence, 48 h. Potency, µM (doses to about 46.1 µM), without a hit: top-dose activity, negative = less viability, most hits filed as cytotoxic. 360,000 compounds, 1.6% hits. AID 686970, 2013;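 further: NT is the 2HG producing partner of a matched IDH1 knockdown line; 0% = DMSO-treated cells and -100% = media-only wells without cells; nearly all actives have a fitted effect of over 55% in size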
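HT-1080-NT fibrosarcoma cells (2HG-overproducing), 750 cells/well in RPMI with 5% FBS, dosed after 2 h and incubated 48 h at 37C. CellTiter-Glo luminescence normalized to DMSO and no-cell wells; concentration-response curves fitted and classed.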
HepG2 viability – qHTS for Inhibitors of TGF-b: Cytotox Counterscreen | HepG2 CAGA-GFP viability, ATP luminescence, 18 h | Potency, µM (series often up to 46.1 µM), inactives show at the top dose activity change, negative = cytotoxicity, hits mostly cytotoxic | 410,000 compounds, 0.76% hits | AID 588856, 2011
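HepG2 CAGA-GFP cells (1000/well, DMEM with 1% FBS) received compound, then TGF-beta at 500 pg/mL final, and were incubated 18 hours at 37 degrees C. Viability was read by CellTiter-Glo luminescence. Media-only wells were set as complete cell-killing and DMSO as no toxicity.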
HT1080 IDH1KD tx – qHTS for induction of synthetic lethality in tumor cells producing 2HG: qHTS for the HT-1080-IDH1KD cell line | HT-1080 IDH1 knockdown viability, ATP luminescence, 48 h | 360,000 compounds, 2% hits | Potency, µM (top dose mostly 46.1 µM), inactives show top-dose activity, negative = toxicity, usual class: cytotoxic | AID 686971, 2013;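 further: 0% = DMSO wells and -100% = cell-free medium wells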
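In this qHTS, HT-1080 cells depleted of IDH1 are exposed for 48 h at 37 °C to compound titrations. Toxicity is scored from CellTiter-Glo luminescence, with DMSO as full viability and medium alone as none.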
KB-V1 MDR tox – qHTS assay for MDR1-selective chemotherapeutics: Primary screen using the drug-selected MDR subline cells KB-V1; KB-V1 MDR cells viability, CellTiter-Glo, 72 h; Potency, µM (highest dose often 46.1 µM), actives largely listed as cytotoxic; 400,000 compounds, 3.4% hits; further: on the % scale 0 is the no-effect control and ±100 the full control effect; nearly all actives have a fitted effect of over 60% in size
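Drug-selected KB-V1 cells, grown in DMEM lacking phenol red with 10% FBS, receive compound titrations; after three days at 37 degrees C, surviving cell ATP is quantified by CellTiter-Glo luminescence and responses normalized and curve-fitted.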
* marks the source's active call; other numbers are inactive results; [ ] = another dose, or the depositor's remark. The call rests on the fitted dose curve; in most records, active means well fitted curve in the direction sought with a large enough effect; inconclusive means small, poorly fitted or top-dose-only effect, or another doubt; inactive means no such curve, though single readings can be large; an effect the other way counts as inactive or inconclusive. Potency means the concentration at half of the fitted maximal effect.

Screening Cc1cc(C)nc(N/C=C(\C#N)C(=O)c2cccc(CSc3ccccc3)c2)n1 returned TGFb inhibitor -2%, KB-3-1 tox inactive, HepG2 viability -5% and KB-V1 MDR tox inactive.
`COC(=O)C1CC1[C@H](NC(=O)c1cccnc1)c1ccccc1` (some centres undefined) gave TGFb inhibitor 13% and HepG2 viability 11%.
Screening Cc1c(Cl)cccc1NS(=O)(=O)c1ccc(NS(=O)(=O)c2ccc3c(c2)OCCO3)cc1 returned TGFb inhibitor 16µM*, KB-3-1 tox inactive, HepG2 viability -42% and KB-V1 MDR tox inactive.
C=CCn1c(NS(=O)(=O)c2ccccc2)c(S(=O)(=O)c2ccc(C)cc2)c2nc3ccccc3nc21 was read as TGFb inhibitor inconclusive, KB-3-1 tox inconclusive, HT1080-NT tox 5%, HepG2 viability 2%, HT1080 IDH1KD tx 17% and KB-V1 MDR tox 13µM*.
`Cc1ccc(CCC(=O)Nc2ncc(Cc3cccc(Cl)c3Cl)s2)o1` gave TGFb inhibitor inconclusive, KB-3-1 tox 0.12µM*, HT1080-NT tox 0.73µM*, HepG2 viability 1%, HT1080 IDH1KD tx inconclusive and KB-V1 MDR tox 0.52µM*.
CCOC(=O)CSc1nc2c(sc(=S)n2-c2ccccc2OC)c(=O)n1-c1ccccc1OC was read as TGFb inhibitor -1%, KB-3-1 tox inactive, HT1080-NT tox 5%, HepG2 viability -14%, HT1080 IDH1KD tx 15% and KB-V1 MDR tox inactive.
`Cc1ccc(NC(=O)C2CCCN2S(=O)(=O)c2cccc3cccnc23)cc1` (centres undefined) gave TGFb inhibitor inconclusive and HepG2 viability -15%.
`COc1ccc(NC(=O)N(C)[C@H]2C[C@H]3c4[nH]c5ccc(-c6ccc(OC)cc6)cc5c4CCN3C(=O)[C@H]2[C@H](C)O)cc1` gave TGFb inhibitor inconclusive, KB-3-1 tox inconclusive, HT1080-NT tox 23µM*, HepG2 viability -41%, HT1080 IDH1KD tx 16µM* and KB-V1 MDR tox inactive.
O=C(COc1ccc(S(=O)(=O)NC2CCCCC2)cc1)Nc1ccc(C(F)(F)F)cc1 was read as TGFb inhibitor -21%, KB-3-1 tox inactive, HepG2 viability -38% and KB-V1 MDR tox inactive.
Screening N/C(=N\c1nc2c(c(=O)[nH]1)CCC2)Nc1cccc2ccccc12 returned TGFb inhibitor 7%, KB-3-1 tox 23µM*, HT1080-NT tox 6%, HepG2 viability -2%, HT1080 IDH1KD tx -14% and KB-V1 MDR tox inconclusive.
For CCc1nnc(NC(=O)CSc2nnc3scc(-c4ccc(C)cc4)n23)s1 the results were TGFb inhibitor 2%, KB-3-1 tox inactive, HT1080-NT tox 6%, HepG2 viability 1%, HT1080 IDH1KD tx 0% and KB-V1 MDR tox inactive.
Screening O=[N+]([O-])c1ccc(CSc2nc3ccccc3[nH]2)cc1 returned TGFb inhibitor -5%, KB-3-1 tox inactive, HT1080-NT tox 5%, HepG2 viability -34%, HT1080 IDH1KD tx 1% and KB-V1 MDR tox 21µM*.
Screening CC(C)=CCc1cc(-c2oc3cc(O)cc(O)c3c(=O)c2O)ccc1O returned TGFb inhibitor inconclusive, KB-3-1 tox inactive, HT1080-NT tox -1%, HepG2 viability -46%, HT1080 IDH1KD tx -9% and KB-V1 MDR tox inactive.
Screening Cc1ccc(NC(=O)NCCOCCn2c(=O)oc3ccccc32)c(C)c1 returned TGFb inhibitor -21%, KB-3-1 tox inactive, HepG2 viability -12% and KB-V1 MDR tox inactive.
For COc1ccc2c(c1)cc1c(=O)n(CC(=O)NC3CCCCC3)nc(C)n12 the results were TGFb inhibitor -8%, KB-3-1 tox inactive, HepG2 viability -8% and KB-V1 MDR tox inactive.
For O=C1CC(c2ccccc2)=Nc2ccc(Br)cc2N1 the results were TGFb inhibitor -24%, KB-3-1 tox inconclusive, HT1080-NT tox -6%, HepG2 viability -4%, HT1080 IDH1KD tx -5% and KB-V1 MDR tox 15µM*.
Screening Cc1cc(NC(=O)C2CCCC2)n(-c2nc3ccccc3[nH]2)n1 returned TGFb inhibitor -1%, KB-3-1 tox inactive, HT1080-NT tox 7.9µM*, HepG2 viability -23%, HT1080 IDH1KD tx 4µM* and KB-V1 MDR tox inactive.
Screening CCn1c(N2CCN(CC(=O)c3c(C)n(C)c4ccc(OC)cc34)CC2)nc2c1c(=O)[nH]c(=O)n2C returned TGFb inhibitor -14%, KB-3-1 tox 21µM*, HT1080-NT tox 15%, HepG2 viability -18%, HT1080 IDH1KD tx 9% and KB-V1 MDR tox inactive.
CCc1nnc(NC(=O)CSc2nccn2-c2cc(C)cc(C)c2)s1 was read as TGFb inhibitor -7%, KB-3-1 tox 18µM*, HT1080-NT tox 14%, HepG2 viability -13%, HT1080 IDH1KD tx -2% and KB-V1 MDR tox inactive.
`Cc1ccc(C(=O)N2CCN(Cc3nc4sc5c(c4c(=O)[nH]3)CCCC5)CC2)cc1` gave TGFb inhibitor inconclusive, KB-3-1 tox inconclusive, HT1080-NT tox 7%, HepG2 viability -38%, HT1080 IDH1KD tx 12% and KB-V1 MDR tox 16µM*.
Cc1ccc(/C=N/Nc2nncc(-c3ccccc3)n2)o1 was read as TGFb inhibitor 5%, KB-3-1 tox inactive, HT1080-NT tox -23%, HepG2 viability 16%, HT1080 IDH1KD tx -20% and KB-V1 MDR tox inactive.
Screening CSc1nc(N)nc(SCC(=O)Nc2ccc(Cl)cc2)c1C#N returned TGFb inhibitor inconclusive, KB-3-1 tox inconclusive, HT1080-NT tox inconclusive, HepG2 viability -51%, HT1080 IDH1KD tx inconclusive and KB-V1 MDR tox inactive.
CCN1C(=O)C(O)(C2COC(C)(C)CC2=O)c2ccccc21 (centres undefined) was read as TGFb inhibitor 1%, KB-3-1 tox inactive, HT1080-NT tox 22%, HepG2 viability 7%, HT1080 IDH1KD tx 25% and KB-V1 MDR tox inactive.
`COc1ccc(CCCNC(=O)C2Cc3c(-c4cccc(C(C)=O)c4)ccnc3O2)cc1` (centres undefined) gave TGFb inhibitor inconclusive, KB-3-1 tox 6.5µM*, HT1080-NT tox inconclusive, HepG2 viability -1%, HT1080 IDH1KD tx inconclusive and KB-V1 MDR tox 21µM*.
`COc1ccc(CCNS(=O)(=O)c2cccc(C)c2)cc1OC` gave TGFb inhibitor 0%, KB-3-1 tox inactive, HT1080-NT tox -5%[9.24 µM], HepG2 viability 6%, HT1080 IDH1KD tx -9% and KB-V1 MDR tox inconclusive.

Bioassay records from PubChem.
